What was measured:
Assay in all cases: DAPPL (digital affinity profiling via proximity ligation, sequencing); 10 mM Tris-HCl pH 7.5, 50 mM NaCl, 1 mM DTT, 4% glycerol, room temperature, 30 min; GST-TFs on glutathione beads, 16-mer random dsDNA library, 0.1% formaldehyde crosslink after washing; high values mean tight binding
Settings in all cases: protein: recombinant; tags: N-terminal GST; dsDNA, one strand shown
ERF = molecular target: T1, ERF (Homo sapiens, UniProt P50548 1-548)
T1 sequence: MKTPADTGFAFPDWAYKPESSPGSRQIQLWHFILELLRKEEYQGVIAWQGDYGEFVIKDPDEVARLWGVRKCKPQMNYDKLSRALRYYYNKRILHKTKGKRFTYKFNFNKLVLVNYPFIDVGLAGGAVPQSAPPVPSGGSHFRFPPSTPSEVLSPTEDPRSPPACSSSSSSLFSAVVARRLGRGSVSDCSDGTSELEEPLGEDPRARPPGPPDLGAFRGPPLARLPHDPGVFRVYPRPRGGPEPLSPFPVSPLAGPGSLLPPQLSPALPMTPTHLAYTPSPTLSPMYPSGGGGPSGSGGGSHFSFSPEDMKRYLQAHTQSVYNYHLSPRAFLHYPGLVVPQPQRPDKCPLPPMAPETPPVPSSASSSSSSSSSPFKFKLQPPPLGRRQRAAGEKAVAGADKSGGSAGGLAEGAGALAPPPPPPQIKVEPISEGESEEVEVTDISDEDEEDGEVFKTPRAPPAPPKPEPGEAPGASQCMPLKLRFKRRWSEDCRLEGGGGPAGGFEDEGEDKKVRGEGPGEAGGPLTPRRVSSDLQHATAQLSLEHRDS
Summary of the method: (§1)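 GST fusions of human transcription factors were expressed in yeast and captured with glutathione beads. Once given DNA barcodes and pooled alongside a tag-only sample, they were incubated for 30 min at room temperature with 200 nmole of a random double-stranded 16-mer DNA library in Tris/NaCl/DTT/glycerol buffer, then washed, crosslinked (0.1% formaldehyde), proximity-ligated, PCR-amplified and sequenced on an Illumina NextSeq500. The binding signal of each hexamer is its read frequency for a factor divided by its frequency for the tag-only sample.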

ETV3L = molecular target: T2, ETV3L (Homo sapiens, UniProt Q6ZN32 1-361)
T2 sequence: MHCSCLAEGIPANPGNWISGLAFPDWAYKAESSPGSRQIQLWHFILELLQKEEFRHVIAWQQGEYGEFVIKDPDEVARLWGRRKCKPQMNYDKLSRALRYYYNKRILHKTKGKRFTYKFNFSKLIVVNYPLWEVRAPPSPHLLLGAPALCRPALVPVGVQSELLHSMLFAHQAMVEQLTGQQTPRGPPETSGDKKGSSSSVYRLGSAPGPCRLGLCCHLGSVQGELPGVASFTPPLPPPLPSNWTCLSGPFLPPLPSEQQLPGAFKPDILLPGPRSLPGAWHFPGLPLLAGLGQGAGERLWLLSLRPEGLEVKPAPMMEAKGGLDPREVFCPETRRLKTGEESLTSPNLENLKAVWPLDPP
Summary of the method: as §1

ETS2 = molecular target: T3, ETS2 (Homo sapiens, UniProt P15036 1-469)
T3 sequence: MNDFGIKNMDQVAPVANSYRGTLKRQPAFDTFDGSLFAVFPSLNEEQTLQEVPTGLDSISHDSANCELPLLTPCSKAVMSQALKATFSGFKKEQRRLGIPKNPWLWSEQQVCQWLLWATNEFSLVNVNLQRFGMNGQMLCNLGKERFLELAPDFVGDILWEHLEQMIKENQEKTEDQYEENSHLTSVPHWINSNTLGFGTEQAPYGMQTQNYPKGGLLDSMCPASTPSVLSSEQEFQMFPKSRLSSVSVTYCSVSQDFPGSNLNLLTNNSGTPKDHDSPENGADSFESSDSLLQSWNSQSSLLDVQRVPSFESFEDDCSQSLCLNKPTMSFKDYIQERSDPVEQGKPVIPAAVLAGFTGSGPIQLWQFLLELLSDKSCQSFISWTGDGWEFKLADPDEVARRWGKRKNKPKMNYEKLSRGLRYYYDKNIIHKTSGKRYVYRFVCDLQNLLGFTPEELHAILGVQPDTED
Summary of the method: as §1

SPDEF = molecular target: T4, SPDEF (Homo sapiens, UniProt O95238 1-335)
T4 sequence: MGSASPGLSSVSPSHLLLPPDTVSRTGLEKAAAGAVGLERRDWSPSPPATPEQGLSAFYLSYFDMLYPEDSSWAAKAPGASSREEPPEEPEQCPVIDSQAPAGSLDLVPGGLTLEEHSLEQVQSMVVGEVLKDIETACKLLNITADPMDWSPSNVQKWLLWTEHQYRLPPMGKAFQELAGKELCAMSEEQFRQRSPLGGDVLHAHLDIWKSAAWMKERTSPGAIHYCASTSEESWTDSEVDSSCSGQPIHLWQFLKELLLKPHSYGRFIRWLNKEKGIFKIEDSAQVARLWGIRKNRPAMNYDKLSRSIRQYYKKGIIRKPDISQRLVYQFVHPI
Summary of the method: as §1

ETV7 = molecular target: T5, ETV7 (Homo sapiens, UniProt Q9Y603 1-341)
T5 sequence: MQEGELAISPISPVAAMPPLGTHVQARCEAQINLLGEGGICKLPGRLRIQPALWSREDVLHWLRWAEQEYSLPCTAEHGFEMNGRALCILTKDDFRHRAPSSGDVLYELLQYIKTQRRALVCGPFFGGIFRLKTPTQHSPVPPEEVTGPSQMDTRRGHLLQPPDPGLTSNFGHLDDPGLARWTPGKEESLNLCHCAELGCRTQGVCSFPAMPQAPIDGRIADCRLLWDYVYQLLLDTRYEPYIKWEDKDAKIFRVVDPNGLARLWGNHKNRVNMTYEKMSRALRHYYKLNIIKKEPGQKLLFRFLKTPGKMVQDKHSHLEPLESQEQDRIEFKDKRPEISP
Summary of the method: as §1

ELF5 = molecular target: T6, ELF5 (Homo sapiens, UniProt Q9UKW6-2 1-255)
T6 sequence: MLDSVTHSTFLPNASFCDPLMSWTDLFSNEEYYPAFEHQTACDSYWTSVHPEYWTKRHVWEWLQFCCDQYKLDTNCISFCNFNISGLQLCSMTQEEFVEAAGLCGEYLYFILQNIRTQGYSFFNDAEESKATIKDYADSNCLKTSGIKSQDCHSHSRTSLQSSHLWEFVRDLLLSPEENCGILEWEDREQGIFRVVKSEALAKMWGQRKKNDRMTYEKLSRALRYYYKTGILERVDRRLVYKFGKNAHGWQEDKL
Summary of the method: as §1

ETV3 = molecular target: T7, ETV3 (Homo sapiens, UniProt P41162-2 1-143)
T7 sequence: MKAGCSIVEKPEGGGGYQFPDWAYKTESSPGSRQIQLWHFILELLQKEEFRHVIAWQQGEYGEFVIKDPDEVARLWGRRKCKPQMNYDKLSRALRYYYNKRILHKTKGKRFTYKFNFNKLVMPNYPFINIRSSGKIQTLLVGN
Summary of the method: as §1

ETV6 = ETV6 (Homo sapiens, UniProt P41212 1-452)
Summary of the method: as §1

ETV6, sequence (P41212 whole entry): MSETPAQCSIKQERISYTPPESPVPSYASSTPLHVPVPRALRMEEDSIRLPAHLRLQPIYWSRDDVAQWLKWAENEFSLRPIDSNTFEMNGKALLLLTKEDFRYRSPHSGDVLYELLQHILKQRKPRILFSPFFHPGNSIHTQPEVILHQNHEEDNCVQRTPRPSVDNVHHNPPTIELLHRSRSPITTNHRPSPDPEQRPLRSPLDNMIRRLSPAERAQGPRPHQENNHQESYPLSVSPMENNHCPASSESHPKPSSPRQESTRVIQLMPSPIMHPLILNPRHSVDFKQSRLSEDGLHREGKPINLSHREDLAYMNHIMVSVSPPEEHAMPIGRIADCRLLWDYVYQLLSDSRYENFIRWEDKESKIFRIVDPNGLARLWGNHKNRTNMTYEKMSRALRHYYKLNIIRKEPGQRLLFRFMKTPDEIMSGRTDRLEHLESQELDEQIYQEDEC

Row | Sequence | binding signal (ERF) | binding signal (ETV3L) | binding signal (ETS2) | binding signal (SPDEF) | binding signal (ETV7) | binding signal (ELF5) | binding signal (ETV3) | binding signal (ETV6)
1 | TTACTC | 1.27 fold enrichment (6-mer frequency, TF over GST control) | 1.15 fold enrichment (6-mer frequency, TF over GST control) | 1.37 fold enrichment (6-mer frequency, TF over GST control) | 1.28 fold enrichment (6-mer frequency, TF over GST control) | 1.29 fold enrichment (6-mer frequency, TF over GST control) | 1.21 fold enrichment (6-mer frequency, TF over GST control) | 1.29 fold enrichment (6-mer frequency, TF over GST control) | 1.27 fold enrichment (6-mer frequency, TF over GST control)
2 | AATCTT | 1.26 fold enrichment (6-mer frequency, TF over GST control) | 1.38 fold enrichment (6-mer frequency, TF over GST control) | 1.41 fold enrichment (6-mer frequency, TF over GST control) | 1.27 fold enrichment (6-mer frequency, TF over GST control) | 1.31 fold enrichment (6-mer frequency, TF over GST control) | 1.43 fold enrichment (6-mer frequency, TF over GST control) | 1.31 fold enrichment (6-mer frequency, TF over GST control) | 1.31 fold enrichment (6-mer frequency, TF over GST control)
3 | TAGTTT | 1.36 fold enrichment (6-mer frequency, TF over GST control) | 1.31 fold enrichment (6-mer frequency, TF over GST control) | 1.19 fold enrichment (6-mer frequency, TF over GST control) | 1.16 fold enrichment (6-mer frequency, TF over GST control) | 1.19 fold enrichment (6-mer frequency, TF over GST control) | 1.18 fold enrichment (6-mer frequency, TF over GST control) | 1.32 fold enrichment (6-mer frequency, TF over GST control) | 1.23 fold enrichment (6-mer frequency, TF over GST control)
4 | GCTCCG | 1.26 fold enrichment (6-mer frequency, TF over GST control) | 1.33 fold enrichment (6-mer frequency, TF over GST control) | 1.33 fold enrichment (6-mer frequency, TF over GST control) | 1.34 fold enrichment (6-mer frequency, TF over GST control) | 1.27 fold enrichment (6-mer frequency, TF over GST control) | 1.25 fold enrichment (6-mer frequency, TF over GST control) | 1.2 fold enrichment (6-mer frequency, TF over GST control) | 1.19 fold enrichment (6-mer frequency, TF over GST control)
5 | TAATAC | 1.14 fold enrichment (6-mer frequency, TF over GST control) | 1.1 fold enrichment (6-mer frequency, TF over GST control) | 1.12 fold enrichment (6-mer frequency, TF over GST control) | 1.12 fold enrichment (6-mer frequency, TF over GST control) | 1.11 fold enrichment (6-mer frequency, TF over GST control) | 1.09 fold enrichment (6-mer frequency, TF over GST control) | 1.03 fold enrichment (6-mer frequency, TF over GST control) | 1.12 fold enrichment (6-mer frequency, TF over GST control)
6 | GTTGCT | 1.27 fold enrichment (6-mer frequency, TF over GST control) | 1.26 fold enrichment (6-mer frequency, TF over GST control) | 1.22 fold enrichment (6-mer frequency, TF over GST control) | 1.27 fold enrichment (6-mer frequency, TF over GST control) | 1.38 fold enrichment (6-mer frequency, TF over GST control) | 1.27 fold enrichment (6-mer frequency, TF over GST control) | 1.51 fold enrichment (6-mer frequency, TF over GST control) | 1.29 fold enrichment (6-mer frequency, TF over GST control)
7 | CTAGGT | 1.03 fold enrichment (6-mer frequency, TF over GST control) | 1.16 fold enrichment (6-mer frequency, TF over GST control) | 1.11 fold enrichment (6-mer frequency, TF over GST control) | 1.17 fold enrichment (6-mer frequency, TF over GST control) | 1.1 fold enrichment (6-mer frequency, TF over GST control) | 1.01 fold enrichment (6-mer frequency, TF over GST control) | 1.14 fold enrichment (6-mer frequency, TF over GST control) | 1.11 fold enrichment (6-mer frequency, TF over GST control)

Reference: article PMC7862700, “An all-to-all approach to the identification of sequence-specific readers for epigenetic DNA modifications on cytosine”
